Results as given in ChEMBL document CHEMBL3988442, “University of Dundee, Small-Polar-MMV Screening Library” (2021).
Hit rate of the full screen: of about 53,000 compounds, about 900 (1.7%) showed an effect of 50% or more. Many of the other results were omitted from the sample, so strong results are more common in it than they were.

Each compound was assayed on Mycobacterium tuberculosis (assay: Cornell - Phenotypic assay to identify agents that inhibit growth of Mycobacterium tuberculosis). Settings: 10 mM as filed; unlikely as a test dose.
Assay type: functional
Design: scale not given: direction of the effect not stated beside the values
For `CC(=O)N1CCC(c2noc(C3CCC(=O)N3)n2)CC1` (centres undefined), the “Percent Effect” value was 5.586%.
With `Cc1noc2ncc(S(=O)(=O)N3CCCC(C)(C)CC3)cc12` the “Percent Effect” value was 49.9%.
`N#Cc1ncn(CCC(=O)Nc2ccc(Cl)cc2F)n1` was tested, and the “Percent Effect” value was 105.4%.
`CC(c1nc(C2CC2)no1)N1CCN(Cc2ccccc2)CC1` (centres undefined) was tested, and the “Percent Effect” value was 2.279%.
In the case of `CCOCC(=O)Nc1nccn1Cc1ccccc1Cl`, the “Percent Effect” value is reported as 48.83%.
For `CCC(NC(=O)NCC(=O)NC(C)C)c1cc(F)ccc1F` (centres undefined), the “Percent Effect” value was 5.032%.
`COC(=O)c1sccc1S(=O)(=O)N1CCC(Oc2cnccn2)CC1` was tested, and the “Percent Effect” value was 11.89%.
For `Cc1cccc(CN2C[C@@H]3OCCN(c4ccnc(N(C)C)n4)[C@@H]3C2)c1.O=C(O)C(F)(F)F`, the “Percent Effect” value was 24.83%.
`CCN(C)C(=O)c1cc(-c2ccn(C(C)C)n2)n2ccccc12` was tested, and the “Percent Effect” value was 68.36%.
`Cc1ccc(F)cc1C(=O)N1CCOCC12CCCC2` was tested, and the “Percent Effect” value was 20.33%.
With `COCCN1CCC2(CCN(Cc3ccc(OC)cc3)CC2)C1=O.O=C(O)C(F)(F)F` the “Percent Effect” value was -13.5%.
In the case of `CCc1nccn1C1CCCN(C(=O)c2cccc3c2OCO3)C1` (centres undefined), the “Percent Effect” value is reported as -43.9%.
With `COC(=O)[C@H](CCSC)NC(=O)Cc1c(C)nn(-c2ccccc2)c1C` the “Percent Effect” value was 83.92%.
With `C[S+]([O-])c1nncn1CC(=O)c1ccc(Cl)c(Cl)c1` (centres undefined) the “Percent Effect” value was 51.67%.
`CC(OCC1CC1)C(=O)Nc1ccn(Cc2ccccc2)n1` (centres undefined) was tested, and the “Percent Effect” value was -1.057%.
For `CCOCC(=O)Nc1nccn1Cc1ccc(Br)cc1`, the “Percent Effect” value was 58.9%.
For `Cn1ccnc1-c1ccc(NC[C@H]2CCc3ccccc3O2)nn1`, the “Percent Effect” value was 35.04%.
`Cc1occc1C(=O)N1CCC2(CC1)CN(c1ccccn1)CCO2.O=C(O)C(F)(F)F` was tested, and the “Percent Effect” value was 15.62%.
For `CC(C)NC(=O)NCC(Cc1ccc(F)cc1)C(N)=O` (centres undefined), the “Percent Effect” value was -16.75%.
`Cc1cc(N2CCCC2Cn2nc(C)cc2C)n2ncnc2n1` (centres undefined) was tested, and the “Percent Effect” value was -13.82%.
For `O=C(O)c1cc(/C=C/c2ccc3ccccc3c2)ncn1`, the “Percent Effect” value was 74.73%.
In the case of `CCC(CO)N(Cc1cccnc1)C(=O)c1ccncc1F` (centres undefined), the “Percent Effect” value is reported as 1.978%.
For `c1ncc(CN2CC(Cc3nccc4cc[nH]c34)C2)cn1`, the “Percent Effect” value was 24.55%.
With `CC1CCC(NS(=O)(=O)CC(=O)Nc2ccc(N3CCCC3)cn2)CC1` (centres undefined) the “Percent Effect” value was -5.738%.
In the case of `CCOCC1CN(C(=O)Cc2ccccn2)Cc2cn(C)nc21` (centres undefined), the “Percent Effect” value is reported as -4.26%.
With `O=C(NCC[S+]([O-])c1ccccc1)c1ccc2[nH]c(=O)[nH]c2c1` (centres undefined) the “Percent Effect” value was 15.24%.
With `Cc1cncc(C2CCN(Cc3ccsc3)CC2)n1` the “Percent Effect” value was 41.74%.
With `CCN(Cc1nc(Cc2ccccc2)no1)C1CC1` the “Percent Effect” value was -4.646%.
With `CN(C)c1nc2n(c(=O)n1)CCN2C(=O)Nc1cccc(Cl)c1` the “Percent Effect” value was -1.647%.
In the case of `Cc1cc2ccccc2n1CCC(=O)N1CCCC2(CC1)CNC(=O)O2` (centres undefined), the “Percent Effect” value is reported as -6.951%.
For `Cc1ncc(-c2ccnc(NCCc3ccc(F)cc3)n2)c(=O)[nH]1`, the “Percent Effect” value was -5.112%.
With `Cc1cc(C)n(C2CCN(Cc3nc4ccccc4n3C)CC2)n1` the “Percent Effect” value was 18.24%.
`NC(=O)C1CCCN(c2ccc(CNC(=O)c3cnsn3)cc2)C1` (centres undefined) was tested, and the “Percent Effect” value was -38.73%.
In the case of `COc1cc(C(=O)N2CC3(CCNCC3)c3cc(Cl)ccc32)ccn1.O=C(O)C(F)(F)F.O=C(O)C(F)(F)F`, the “Percent Effect” value is reported as 15.78%.
With `CC(C)c1nc(C2CCCN2CCc2ccccn2)no1` (centres undefined) the “Percent Effect” value was -3.374%.
With `Cc1nnc(N(CCC#N)CCC#N)s1` the “Percent Effect” value was 53.32%.
For `COCCC(=O)NCc1ccc(-c2ccccc2C(=O)O)cn1`, the “Percent Effect” value was 57.39%.
In the case of `CNC(=O)C1Cn2ccnc2C2(CCN(C(=O)NC3CCCC3)CC2)O1` (centres undefined), the “Percent Effect” value is reported as 14.23%.
`COCC1CCN(c2nc(C(C)(C)C)nc3c2cnn3C)C1` (centres undefined) was tested, and the “Percent Effect” value was 57.26%.
`CCOc1c(Cl)cccc1NCc1cc(C)on1` was tested, and the “Percent Effect” value was 15.54%.
`Cc1cnn(CC2CCCN2C(=O)c2ccc3nnc(C)n3c2)c1` (centres undefined) was tested, and the “Percent Effect” value was 107.3%.
`O=C(Cn1cc(Cl)cn1)NCCN1CCC(O)(c2ccc(F)cc2)CC1` was tested, and the “Percent Effect” value was 36.23%.
`CCCn1ncc(-c2ccnc(N[C@@H]3C[C@@H]4CC[C@H]3C4)n2)c1C` was tested, and the “Percent Effect” value was 88.15%.
`Cc1ccc(-c2cc(N)c(=O)n(C(C)C(=O)NC(C)C)n2)o1` (centres undefined) was tested, and the “Percent Effect” value was 26.87%.
For `CC[C@H]1N(CC2CCC2)CCC[C@]12CCC(=O)N2Cc1ccncc1.O=C(O)C(F)(F)F.O=C(O)C(F)(F)F`, the “Percent Effect” value was 23.16%.
With `Cc1ccc(NCc2cccc3cn[nH]c23)cc1OC1CCOC1` (centres undefined) the “Percent Effect” value was 50.19%.
For `Cc1cnc(-c2nc(O)c3c(n2)CN(C(=O)C2CCCC2)CC3)cn1`, the “Percent Effect” value was -5.983%.
With `O=S(=O)(Nc1cnc(N2CCOCC2)nc1)c1ccc(Cl)cc1` the “Percent Effect” value was -17.06%.
In the case of `Cc1ccc(C(=O)NS(=O)(=O)c2ccc3c(c2)OCCCO3)o1`, the “Percent Effect” value is reported as -1.542%.
With `Fc1ccccc1-c1nccnc1C1CCCNC1` (centres undefined) the “Percent Effect” value was 6.685%.
For `COC(=O)CNC(=O)CCCn1cnc2ccccc2c1=O`, the “Percent Effect” value was 3.303%.
For `NCCc1cccc(CN2CCN(c3cccc(Cl)c3)C(=O)C2)c1`, the “Percent Effect” value was 12.48%.
With `CCOCC(=O)N1CCC(CSCc2ccco2)CC1` the “Percent Effect” value was 34.18%.
With `Cc1nc(C)c(C(C)NCc2c(C)nn(C)c2N(C)C)s1` (centres undefined) the “Percent Effect” value was 45.94%.
For `Cc1nc(CN2C(=O)COC3(CCN(CC4CC4)CC3)C2C)cs1.O=C(O)C(F)(F)F` (centres undefined), the “Percent Effect” value was 6.692%.
In the case of `COc1cccc(OCC(=O)N2CCOc3ccncc32)c1`, the “Percent Effect” value is reported as -4.09%.
With `Cc1cc(CN(C)Cc2csc(-c3ccc(C(C)C)cc3)n2)no1` the “Percent Effect” value was 47.23%.
`COc1ccc(SCC2CNc3nc4ccccc4c(=O)n32)cc1` (centres undefined) was tested, and the “Percent Effect” value was 44.86%.
With `CN(CC(=O)Nc1ccon1)S(=O)(=O)c1cc(Cl)ccc1Cl` the “Percent Effect” value was -21.56%.
In the case of `Cn1cc(CC(=O)N2CCCC(c3cc(C(F)(F)F)[nH]n3)C2)cn1` (centres undefined), the “Percent Effect” value is reported as -14.78%.
In the case of `Cc1cc(C(F)(F)F)nn1CCCNC(=O)C1CCCO1` (centres undefined), the “Percent Effect” value is reported as -51.46%.
In the case of `CN(Cc1ccco1)[C@@H]1CN(Cc2cccs2)C[C@@H]2CCCO[C@@H]21.O=C(O)C(F)(F)F.O=C(O)C(F)(F)F`, the “Percent Effect” value is reported as 3.22%.
For `Cn1ccnc1CN1CCC2(CCC(=O)N2CCN2CCCC2)CC1.O=C(O)C(F)(F)F.O=C(O)C(F)(F)F`, the “Percent Effect” value was 19.98%.
`COc1cc(NCc2ncc[nH]2)ccc1Br` was tested, and the “Percent Effect” value was -5.052%.
